Data: PubChem BioAssay AID493036 (Sanford-Burnham Center for Chemical Genomics, 2011)
Hit rate of the full screen: of about 330,000 compounds, about 560 (0.17%) were called active.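 Rule for the calls: active = activation at or above 40% of the spot to cytoplasm intensity ratio, with at least 20 cells analyzed; inconclusive = wells under 20 cells, flagged as cytotoxic or low count; inactive = the rest.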 The entries come from a sample that favours actives as a whole.

Assays:
[1] = agonists of human NTR1, primary screen, imaging, U2OS cells, beta-arrestin-GFP, high content (AID 493036); conditions: NTR1-U2OS beta-arrestin-GFP spot imaging, agonist mode; measured here: cell count, cytotoxicity flag; at 20 µM;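 for activation: 0% = DMSO without peptide and 100% = 100 nM NTR1 peptide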
[2] = target: Neurotensin receptor type 1 (Homo sapiens) (UniProt P30989); test: as above; conditions: NTR1-U2OS beta-arrestin-GFP spot imaging, agonist mode; at 20 µM; stronger effect = higher value
Sequence of Neurotensin receptor type 1 (Homo sapiens) (P30989 whole entry, looked up): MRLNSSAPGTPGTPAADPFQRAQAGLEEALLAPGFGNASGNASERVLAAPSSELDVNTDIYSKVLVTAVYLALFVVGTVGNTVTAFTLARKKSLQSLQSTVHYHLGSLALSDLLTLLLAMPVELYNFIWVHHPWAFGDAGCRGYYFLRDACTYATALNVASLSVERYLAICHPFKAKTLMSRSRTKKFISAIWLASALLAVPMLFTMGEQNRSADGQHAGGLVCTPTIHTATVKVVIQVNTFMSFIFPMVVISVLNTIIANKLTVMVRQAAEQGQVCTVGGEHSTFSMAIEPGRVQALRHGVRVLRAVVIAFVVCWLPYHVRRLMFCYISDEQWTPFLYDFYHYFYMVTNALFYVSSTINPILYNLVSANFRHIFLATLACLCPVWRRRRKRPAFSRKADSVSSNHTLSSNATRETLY

Structure (SMILES) | cell count [1] [cells] | activation [2]
CC(C)C(C)(C#N)NC(=O)CSc1nc2scc(-c3ccccc3)c2c(=O)[nH]1 (stereo unspecified) | 65 | 6.5% (inactive)
Cc1cc(C)n(CCNS(=O)(=O)c2ccc(Cl)cc2)n1 | 44 | 1.1% (inactive)
CCCCCOC(=O)C1=C(C)Nc2nnnn2C1c1ccc(OC)c(OC)c1OC (stereo unspecified) | 85 | 0.9% (inactive)
O=C(NC(=S)NC1CCS(=O)(=O)C1)c1cccc([N+](=O)[O-])c1 (stereo unspecified) | 51 | -0.4% (inactive)
Cc1nnc(-c2ccc(Oc3ccc(C)c(C)c3)c([N+](=O)[O-])c2)o1 | 52 | -0.2% (inactive)
CCS(=O)(=O)n1nc(-c2ccccc2)nc1SCc1ccccc1 | 92 | 6.4% (inactive)
CCOc1ccccc1NC(=O)Cn1nnc(C(=O)NCc2cccs2)c1N | 61 | 1.8% (inactive)
Cc1cc2occ(CC(=O)NNC(=O)c3ccccc3F)c2cc1C | 58 | 0.7% (inactive)
Cc1cc(Cl)ccc1OCc1nc(-c2ccncc2)no1 | 20 | 1.2% (inactive)
NS(=O)(=O)c1ccc(CCNC(=O)c2ccc([N+](=O)[O-])cc2[N+](=O)[O-])cc1 | 46 | -0.2% (inactive)
COc1ccc(C)cc1NC(=O)C(Sc1ccccc1)c1ccccc1 (stereo unspecified) | 44 | 1.2% (inactive)
CCc1ccccc1NC(=O)/C(=C/c1ccccc1)c1ccccc1 | 63 | 6.1% (inactive)
O=C1CCC(CCC(=O)N2CCCC(C(=O)c3ccc(Cl)cc3)C2)=NN1 (stereo unspecified) | 70 | -0.5% (inactive)
CNC[C@H](CC1CCCCC1)NC[C@H](NCCC1CCCC1)[C@H](C)O | 59 | 4.7% (inactive)
CC1=C(C(N)=O)C(c2ccc(Br)cc2)n2ncnc2N1 (stereo unspecified) | 82 | -1.6% (inactive)
CCCCNc1c(-c2ccc(OC)c(Sc3ccc(OC)cc3)c2)nc2ccc(Cl)cn12 | 52 | 3.2% (inactive)
O=C(c1cc(Cl)cc(Cl)c1)N1CCC(=O)N(C(COCc2ccccc2)Cc2ccccc2)CC1 (stereo unspecified) | 76 | 8.8% (inactive)
O=C(Nc1ccc2c(c1)CCC2)c1ccc(Br)s1 | 65 | 4.4% (inactive)
O=c1oc2ccccc2cc1-c1csc(Nc2ccc(O)cc2)n1 | 50 | 76.8% (active)
CC(=O)N1C(C)c2ccccc2C(C)(C)CC12CCCCC2 (stereo unspecified) | 51 | 0.8% (inactive)
CC(C)Cn1c(N)c(C(=O)NCc2cccs2)c2nc3ccccc3nc21 | 78 | 41.7% (active)

Structure (SMILES) | cell count [1] [cells] | activation [2]
Cc1cc(C)cc(N(CC(=O)N2CC=C(c3ccccc3)CC2)S(=O)(=O)c2c(C)noc2C)c1 | 52 | 3.3% (inactive)
CCCCN1C(=O)c2ccc(C(=O)Nc3ccc(S(=O)(=O)N(C)C)cc3)cc2C1=O | 77 | 3.1% (inactive)
CC(=O)N1c2ccc(S(=O)(=O)N3CCC(C(=O)NC4CCCCC4C)CC3)cc2CC1C (stereo unspecified) | 45 | 2.5% (inactive)
O=C(O)C1CCN(C(=O)OCc2ccccc2)CC1 | 88 | -0.7% (inactive)
Cc1ccc(NC(=O)COc2coc(CN3CCc4ccccc4C3)cc2=O)cc1Cl | 63 | 40.7% (active)
FC(F)(F)Oc1ccc(-c2cn3cccnc3n2)cc1 | 36 | 3.1% (inactive)
CCC1(CC)Cc2ccccc2-c2nc(CCl)[nH]c(=O)c21 | 60 | 61.8% (active)
Cn1c(C(=O)O)ccc1S(=O)(=O)N(Cc1ccccc1)Cc1ccccc1 | 65 | 0.5% (inactive)
CN(C)/C=C(/C(=O)c1ccc(F)cc1)S(=O)(=O)c1ccc(F)cc1 | 51 | -0.1% (inactive)
C=CCNc1nc(N)c([N+](=O)[O-])c(NC2CCCCC2)n1 | 87 | 5.1% (inactive)
Cc1cc2c(cc1C)N(C(=O)CN1C(=O)c3ccccc3C1=O)C(C)(C)c1ssc(=S)c1-2 | 52 | 23.8% (inactive)
COc1ccccc1CN(C)c1nnnn1-c1ccccc1 | 50 | 1.1% (inactive)
COc1ccc(S(=O)(=O)N2CCCCC2)cc1NC(=O)COc1ccccc1 | 55 | 2.1% (inactive)
Cc1coc(C)c1C(=O)CC1(O)C(=O)N(C)c2ccc(Cl)cc21 (stereo unspecified) | 91 | -1% (inactive)
O=C(Nc1nnc(S(=O)(=O)N2CCCCCC2)s1)c1cccc(Br)c1 | 53 | 5% (inactive)
CC1(C)CC(=O)C=C(N2CCOCC2)C1 | 46 | 0.2% (inactive)
O=c1oc2ccccc2cc1-c1cn(-c2ccccc2)c(=S)[nH]1 | 47 | 6.1% (inactive)
O=C(N/N=C/c1ccc(OC(=O)c2ccccc2Cl)cc1)c1ccc(O)cc1 | 65 | 40.7% (active)
CCCCCCSc1ccc(-c2nc3ccc(Cl)cn3c2NCc2ccccc2)cc1 | 65 | -1.8% (inactive)
CC(Oc1ccccc1)C(=O)Nc1oc(-c2ccco2)c(-c2ccco2)c1C#N (stereo unspecified) | 69 | -1.6% (inactive)
COCCNC(=S)N/N=C/c1c(C)[nH]c2ccccc12 | 45 | 1.2% (inactive)

Structure (SMILES) | cell count [1] [cells] | activation [2]
CCC1(CC)C(=O)C2=C3C1[C@H](C(=O)OC)C=C(C(=O)OC)C[C@H]3[C@H]1C(=O)N(Cc3ccccc3)C(=O)[C@H]1[C@H]2C (stereo partly specified) | 56 | 4.6% (inactive)
CCOC(=O)Cn1c(=O)n(Cc2ccc(OC)cc2)c(=O)c2cccnc21 | 62 | -0.6% (inactive)
Nc1nc(NCC2CCCO2)nc(Nc2ccccc2F)c1[N+](=O)[O-] (stereo unspecified) | 40 | 0.5% (inactive)
Cc1cc(N(C)C)cc(C)[n+]1[O-] | 38 | 0.3% (inactive)
CC(=O)c1cnn(-c2cc(Oc3ccc(F)cc3)ncn2)c1C | 34 | -1.1% (inactive)
Cc1cc(C)cc(NC(=O)COc2coc(CN3CCN(c4ccccc4)CC3)cc2=O)c1 | 47 | 1.4% (inactive)
CC(C)(C)OC(=O)CNC(=O)c1[nH]cnc1C(=O)N[C@@H](Cc1ccccc1)C(=O)OCc1ccccc1 | 87 | 15.2% (inactive)
CCOC(=O)c1cccc(NS(=O)(=O)c2c(C(=O)N3CCCCCC3)c(C)n(C)c2C)c1 | 47 | 1.2% (inactive)
CC(C)(C)C(=O)Nc1ccc(C(=O)N/N=C/c2ccccc2OC(=O)c2ccc(Cl)cc2Cl)cc1 | 48 | 0.7% (inactive)
COc1cc(OC)cc(C(=O)NNC(=O)CCOc2ccccc2OC)c1 | 73 | -0.7% (inactive)
O=C(/C(=C/c1cccc(Cl)c1)c1nc2ccccc2[nH]1)c1ccccc1 | 59 | 40.5% (active)
CC1=NNC(=O)C1CCC(=O)N/N=C\c1cccc(Cl)c1 (stereo unspecified) | 94 | -1% (inactive)
O=C(N/N=C/c1c(Cl)[nH]c2ccccc12)c1sc2ccccc2c1Cl | 73 | 41.9% (active)
O=C(N/N=C/c1ccccn1)c1cccc(NC(=O)c2ccc(Cl)cc2)c1 | 56 | 2.8% (inactive)
CSc1ccc(CNCCN2CCOCC2)cc1 | 55 | -2.1% (inactive)
Cc1ccc(S(=O)(=O)N2CCOCC2)cc1NC(=O)COC(=O)c1cnccn1 | 51 | -0.4% (inactive)
CC(=O)c1ccc(N2Cc3ccccc3C2)cc1 | 66 | 0.5% (inactive)
COc1ccnc(Oc2ccccc2)n1 | 45 | 3% (inactive)
CC(C)(C)OC(=O)N1CCC(NC(=O)c2[nH]cnc2C(=O)N[C@@H](Cc2ccccc2)C(=O)OCc2ccccc2)CC1 | 74 | 47.8% (active)
Cc1ccc(N2C(=O)C(NC(=O)c3c(F)cccc3F)(C(F)(F)F)C3=C2CC(C)(C)CC3=O)cc1 (stereo unspecified) | 69 | 4% (inactive)
Cc1cccc(-n2c(=O)c3c(C)c(C)sc3n(CC(N)=O)c2=O)c1 | 70 | 0.5% (inactive)
